{"source": "PubChem BioAssay AID738", "about": "(SRMLSC, 2007)", "note": "About 4,900 (5%) of roughly 98,000 compounds were called active. This is one part of a sample in which actives are shown more often than they occur. Rule as the data show it: active = inhibition above about 30%; inactive = the rest."}
{"test": "growth inhibition of yeast control strain, primary screen, counter-screen for post-Golgi transport modulator project (AID 738)", "conditions": "efflux-deficient yeast background strain, growth absorbance A615, 16 h; at 10 µM; hits give high values"}
{"smiles": "COc1ccccc1N1CCN(Cc2ccc(OC)c3ccccc23)CC1", "inhibition": "34.9% (active)"}
{"smiles": "CNC(=S)N1N=C(c2ccccc2)CC1c1ccc(Br)cc1", "note": "(stereo not given)", "inhibition": "80.4% (active)"}
{"smiles": "O=C(O)CSCC(=O)Nc1cccc(C(F)(F)F)c1", "inhibition": "4.42% (inactive)"}
{"smiles": "CN1CC(c2ccccc2)C2(COc3ccccc3C2=O)C12C(=O)Nc1ccccc12", "note": "(stereo not given)", "inhibition": "32.5% (active)"}
{"smiles": "CCN1CCC(=NNC(=O)c2ccc(C)c([N+](=O)[O-])c2)CC1", "inhibition": "3.82% (inactive)"}
{"smiles": "COC(=O)c1ccc(C(=O)Nc2cc(Cl)ccc2Cl)cc1NC(=O)c1ccccc1C", "inhibition": "1.48% (inactive)"}
{"smiles": "O=C(Nc1ccc2sc3ccccc3c(=O)c2c1)c1ccccc1Cl", "inhibition": "-1.51% (inactive)"}
{"smiles": "Cc1nc(NC2=NC(C(=O)Nc3ccc(Cl)cc3)CC(=O)N2)nc2ccccc12", "note": "(stereo not given)", "inhibition": "-4.48% (inactive)"}
{"smiles": "Cc1ccc2oc(=O)c3cnn(CC(=O)N4CCN(c5ccccn5)CC4)c3c2c1", "inhibition": "-3.03% (inactive)"}
{"smiles": "CC1Cc2ccccc2N1C(=O)c1cc2sccc2n1Cc1ccccc1", "note": "(stereo not given)", "inhibition": "15.2% (inactive)"}
{"smiles": "O=C(c1ccco1)N1CCN(C(=O)C2c3ccccc3Oc3ccccc32)CC1", "inhibition": "0.85% (inactive)"}
{"smiles": "Cc1ccccc1-c1nnc(SCC(=O)NCc2ccc3c(c2)OCO3)n1C", "inhibition": "12.7% (inactive)"}
{"smiles": "Oc1ccccc1/C=N/n1c(-c2cccs2)n[nH]c1=S", "inhibition": "7.52% (inactive)"}
{"smiles": "COc1cc2c(cc1OC)C(C(=O)NCc1ccco1)C1c3ccccc3CCN1C2=O", "note": "(stereo not given)", "inhibition": "4.7% (inactive)"}
{"smiles": "Cc1cc2c(c(=O)n1C)C(C(C)C)C(C#N)=C(N)O2", "note": "(stereo not given)", "inhibition": "-3.4% (inactive)"}
{"smiles": "O=C(O)c1ccccc1-c1ccccc1C(=O)Nc1cccc2ccccc12", "inhibition": "9.42% (inactive)"}
{"smiles": "COc1cccc(/C=N\\Nc2nncc(-c3ccccc3)n2)c1", "inhibition": "7.59% (inactive)"}
{"smiles": "CNC(=S)NNC(=O)c1sccc1OCc1ccccc1", "inhibition": "26.7% (inactive)"}
{"smiles": "Cc1cccc(N(C(=O)Cc2cccs2)C(C(=O)NC2CCCC2)c2ccsc2)c1", "note": "(stereo not given)", "inhibition": "2.59% (inactive)"}
{"smiles": "CCOc1ccc(Cn2c(SCCCCC#N)nc3c2c(=O)n(C)c(=O)n3C)cc1OCC", "inhibition": "8.56% (inactive)"}
{"smiles": "O=c1cc(CSc2ccccn2)nc(N2CCN(c3ccccc3)CC2)[nH]1", "inhibition": "8.73% (inactive)"}
{"smiles": "COc1cc(/C=N/O)cc(Br)c1OCc1cccc(Cl)c1", "inhibition": "68% (active)"}
{"smiles": "Cn1c(=O)c(C(=O)Nc2ncccn2)c(O)c2ccccc21", "inhibition": "44.2% (active)"}
{"smiles": "CCOC(=O)c1nc(N)sc1C(=O)OCC", "inhibition": "-8.73% (inactive)"}
{"smiles": "CCOc1ccc(C(CCc2ccccc2)NC(=O)c2ccc(OC)c(OC)c2)cc1OCC", "note": "(stereo not given)", "inhibition": "-3.35% (inactive)"}
{"smiles": "S=C(NCc1cccs1)Nc1ccc(Cl)cc1", "inhibition": "1.15% (inactive)"}
{"smiles": "CCn1c(SCC(=O)Nc2cc(C)c(Cl)cc2OC)nnc1-c1ccco1", "inhibition": "26.5% (inactive)"}
{"smiles": "Cc1nn(CCOc2ccccc2)c(=O)n1-c1ccccc1F", "inhibition": "14% (inactive)"}
{"smiles": "N#Cc1nc(COc2ccc(-c3ccccc3)cc2)oc1NCc1cccnc1", "inhibition": "94.2% (active)"}
{"smiles": "Cn1cccc1C(=O)NC(=O)COC(=O)Cc1coc2ccc3ccccc3c12", "inhibition": "33% (active)"}
{"smiles": "CCOC(=O)N1CCN(C(=O)c2cc3c(ccc4ccccc43)oc2=O)CC1", "inhibition": "3.76% (inactive)"}
{"smiles": "CC(=O)c1c(C)[nH]c(C(=O)NCc2ccc(C)cc2)c1C", "inhibition": "5.25% (inactive)"}
{"smiles": "CNC(=O)CSc1nnnn1-c1ccc(C)cc1C", "inhibition": "24.1% (inactive)"}
{"smiles": "CC(=O)c1cnc(SCCN2C(=O)c3ccccc3C2=O)nc1C", "inhibition": "-2.62% (inactive)"}
{"smiles": "Cc1cc(C)nc(NC(=O)Nc2ccccc2C(F)(F)F)n1", "inhibition": "34.3% (active)"}
{"smiles": "CCCCCCC(=O)Nc1nc(C)c(-c2csc(Nc3cccc(OC)c3)n2)s1", "inhibition": "3.51% (inactive)"}
{"smiles": "Cn1c(=O)n(C)c2cc(/C=N/NC(=O)c3cccc(Br)c3)ccc21", "inhibition": "-10.6% (inactive)"}
{"smiles": "COc1ccc(-c2ccc(Nc3ccc(S(=O)(=O)N4CCCC4)cc3)nn2)cc1OC", "inhibition": "-1.56% (inactive)"}
{"smiles": "O=C(Nc1ccccc1)O/N=C1\\CCCCC1c1ccc([N+](=O)[O-])cc1[N+](=O)[O-]", "note": "(stereo not given)", "inhibition": "47.9% (active)"}
{"smiles": "CCOc1cc(/C=N/O)cc(Br)c1OC", "inhibition": "9.73% (inactive)"}
{"smiles": "O=C(c1cc(-c2ccccc2O)on1)N1CCCC1", "inhibition": "12% (inactive)"}
{"smiles": "CCOC(=O)CN1C(=O)C(=O)c2cc(C)ccc21", "inhibition": "5.42% (inactive)"}
{"smiles": "Cc1n[nH]c(=O)n1-c1ccc(Oc2ccccc2)cc1", "inhibition": "20.1% (inactive)"}
{"smiles": "OC(COc1ccc2c(c1)CCC2)CN1CCN(c2cccc(Cl)c2)CC1", "note": "(stereo not given)", "inhibition": "82.4% (active)"}
{"smiles": "N#Cc1nc(-c2ccc(OCc3ccccc3)cc2)oc1NCCCN1CCOCC1", "inhibition": "14.1% (inactive)"}
{"smiles": "CC(C)OC(=O)CN1C(=O)c2ccccc2C1=O", "inhibition": "7.83% (inactive)"}
{"smiles": "CCCc1nc2ccccc2c(C(=O)OCc2nnc(-c3cc(OC)c(OC)c(OC)c3)o2)c1CC", "inhibition": "3.36% (inactive)"}
{"smiles": "O=c1cc(C(F)(F)F)[nH]c(=O)n1C1CCCCC1", "inhibition": "23.5% (inactive)"}
{"smiles": "CCCn1nnnc1NC(=O)COc1ccc(Cl)cc1C", "inhibition": "4.96% (inactive)"}
{"smiles": "O=C(CCNS(=O)(=O)c1ccccc1C(F)(F)F)NCc1ccc2c(c1)OCO2", "inhibition": "-1.95% (inactive)"}
{"smiles": "O=C(CSCc1c(Cl)cccc1Cl)NN1C(=O)c2ccccc2C1=O", "inhibition": "8.98% (inactive)"}
{"smiles": "Cc1cc(-c2ccc(/C=N/n3cnnc3)o2)c([N+](=O)[O-])cc1C", "inhibition": "39.1% (active)"}
{"smiles": "Cc1nnc(SCC(=O)N/N=C/c2cn(-c3ccccc3)nc2-c2ccc(F)cc2)n1-c1ccccc1", "inhibition": "4.61% (inactive)"}
{"smiles": "CCn1c(SCC(=O)Nc2ccc(OC)c(OC)c2)nnc1-c1c[nH]c2ccccc12", "inhibition": "7.39% (inactive)"}
{"smiles": "CCOc1ccccc1Oc1cn[nH]c1-c1ccc(OC)cc1O", "inhibition": "52.3% (active)"}
{"smiles": "O=C(Cn1cncn1)N/N=C/c1c2ccccc2cc2ccccc12", "inhibition": "-2.2% (inactive)"}
{"smiles": "CC(=O)c1sc(NC(=O)c2cccc3ccccc23)nc1C", "inhibition": "-0.59% (inactive)"}
{"smiles": "O=C(NC1CCCCC1)C1CCCN(S(=O)(=O)c2cccs2)C1", "note": "(stereo not given)", "inhibition": "-12.5% (inactive)"}
{"smiles": "O=C(c1ccccc1)C(Cn1cncn1)C(Sc1ccccc1)c1ccccc1", "note": "(stereo not given)", "inhibition": "26.1% (inactive)"}
{"smiles": "CC(C)c1cc(C(N)=O)c(NC(=O)c2cccc(COc3ccc(Br)cc3)c2)s1", "inhibition": "15.8% (inactive)"}
{"smiles": "Cc1ccccc1N/N=C/c1ccc(N2CCOCC2)cc1", "inhibition": "20% (inactive)"}
{"smiles": "Cc1ccc(C2CC2C(=O)NN)cc1", "note": "(stereo not given)", "inhibition": "-1.07% (inactive)"}
{"smiles": "CN(C(=O)CC(NC(=O)c1ccccc1)(c1ccccc1)c1ccccc1)c1ccccc1", "inhibition": "25.4% (inactive)"}
{"smiles": "Cc1cccc(NC(=S)Nc2ccc(Br)cc2)c1", "inhibition": "0.28% (inactive)"}
{"smiles": "Cc1cc(NC(=O)CN2CCCC(C)C2)n(-c2nc3ccccc3s2)n1", "note": "(stereo not given)", "inhibition": "19.3% (inactive)"}
{"smiles": "CCc1ccc(NC(=O)CSc2nc3ccccc3c(=O)n2CCN2CCOCC2)cc1", "inhibition": "7.51% (inactive)"}
{"smiles": "CCn1c(SCC(=O)Nc2ccc3c(c2)OCCO3)nc2c(c1=O)SC(C)C2", "note": "(stereo not given)", "inhibition": "6.57% (inactive)"}
{"smiles": "Cc1ccc(SCC(=O)NC(=O)NCc2ccco2)c(C)c1", "inhibition": "2.9% (inactive)"}
{"smiles": "c1ccc(CSc2nnc(-c3ccco3)c(-c3ccco3)n2)cc1", "inhibition": "21.3% (inactive)"}
{"smiles": "O=C(NCc1ccc2c(c1)OCO2)C12CC3CC(CC(C3)C1)C2", "inhibition": "9.12% (inactive)"}
{"smiles": "N#Cc1ccc(-c2ccc(F)cc2)nc1Sc1ccccc1", "inhibition": "8.35% (inactive)"}
{"smiles": "O=[N+]([O-])c1ccc(Oc2ccc(F)cc2Br)c2ccncc12", "inhibition": "68.3% (active)"}
{"smiles": "S=C(NCc1ccc(Cl)cc1)NC12CC3CC(CC(C3)C1)C2", "inhibition": "69.2% (active)"}
{"smiles": "CCCCCCC(=O)Nc1nc(C)c(-c2csc(Nc3cc(Cl)ccc3OC)n2)s1", "inhibition": "0.3% (inactive)"}
{"smiles": "O=C(Nc1ccccc1)OCc1cc(-c2ccc(Cl)cc2)on1", "inhibition": "10.1% (inactive)"}
{"smiles": "C=CCn1c(C)cc(C(=O)CN2C(=O)c3ccccc3C2=O)c1C", "inhibition": "11.4% (inactive)"}
{"smiles": "COc1ccc(CCn2nnnc2C(c2ccccc2)N2CCN(C)CC2)cc1OC", "note": "(stereo not given)", "inhibition": "22.5% (inactive)"}
{"smiles": "CCOc1ccc(-n2c(N)c(C(=O)NCC3CCCO3)sc2=S)cc1", "note": "(stereo not given)", "inhibition": "3.93% (inactive)"}
{"smiles": "Cn1c(=O)c2c(ncn2CC(COCc2ccccc2Cl)OCc2ccccc2Cl)n(C)c1=O", "note": "(stereo not given)", "inhibition": "8.65% (inactive)"}
{"smiles": "Cc1c(-c2ccccc2)nc(N)c(C#N)c1-c1cccs1", "inhibition": "15% (inactive)"}
{"smiles": "CCCCOC(=O)c1ccc(N2C(=O)CC(N3CCN(C/C=C/c4ccccc4)CC3)C2=O)cc1", "note": "(stereo not given)", "inhibition": "30.1% (active)"}
{"smiles": "COc1ccc(C2CC(c3ccccc3)Nc3ncnn32)cc1", "note": "(stereo not given)", "inhibition": "6.21% (inactive)"}
{"smiles": "CCOC(=O)N1CCN(Cc2nc(N)nc(Nc3ccc(C)cc3)n2)CC1", "inhibition": "-1.25% (inactive)"}
{"smiles": "CCOc1cc(CNCCN(C)C)c(Cl)cc1OCC(=O)NCCc1ccccc1", "inhibition": "7.63% (inactive)"}
{"smiles": "CC(C)(CCl)C(=O)Nc1ccc(Sc2ccc(F)cc2)cc1", "inhibition": "37.1% (active)"}
{"smiles": "Cc1nc(SCC(=O)N2CCc3ccccc3C2)c2c(C)c(C)sc2n1", "inhibition": "49.5% (active)"}
{"smiles": "CCCCCn1c(SCCC(C)C)nc2c1c(=O)[nH]c(=O)n2C", "inhibition": "35.5% (active)"}
{"smiles": "CCOC(=O)c1sc(NC(=O)CSc2ncccn2)c(C#N)c1C", "inhibition": "21.6% (inactive)"}
{"smiles": "Cc1[nH]c(=O)c(C(=O)/C=C/c2ccccc2)c2c1CCCC2", "inhibition": "24.5% (inactive)"}
{"smiles": "CCC1(C)Cc2c(sc3nnn(CC(=O)Nc4ccc(Cl)cc4)c(=O)c23)CO1", "note": "(stereo not given)", "inhibition": "6.74% (inactive)"}
{"smiles": "CCOc1ccc(S(=O)(=O)Nc2nc3cc(OC)ccc3s2)cc1", "inhibition": "2.89% (inactive)"}
{"smiles": "CC(=O)N1Cc2ccccc2CC1C(=O)O", "note": "(stereo not given)", "inhibition": "-1.83% (inactive)"}
{"smiles": "COc1ccc(-c2cc(C(F)(F)F)nc(S(C)(=O)=O)n2)cc1OC", "inhibition": "87.3% (active)"}
{"smiles": "NC(=O)c1nsc(C(=O)N(CC(=O)NCc2ccc(F)cc2)Cc2ccco2)c1N", "inhibition": "-18.4% (inactive)"}
{"smiles": "COCCCn1c(SCc2cccc(OC)c2)nc2cc(OC)c(OC)cc2c1=N", "inhibition": "21.9% (inactive)"}
